HT1080 IDH1KD tx: toxicity to HT-1080 IDH1 knockdown cells (counter line); HT-1080 IDH1 knockdown viability, ATP luminescence, 48 h; Potency, µM (highest dose often 46.1 µM), hits mostly cytotoxic; hit rate 2% among 360,000; AID 686971
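Using the IDH1-knockdown HT-1080 line run in the same batch and compound series as the NT line, viability after 48 h at 37 °C was determined by CellTiter-Glo luminescence and expressed as % activity.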
KB-V1 cytotox: KB-V1 MDR subline cytotoxicity; KB-V1 MDR cells viability, CellTiter-Glo, 72 h; Potency, µM (titrated, usually from 46.1 µM), hits mostly cytotoxic; hit rate 3.4% among 400,000; AID 1347076; also: nearly all actives have a fitted effect of over 60% in size
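Cytotoxicity via CellTiter-Glo luminescence after 72 h compound exposure at 37 degrees C. Cells: drug-selected KB-V1 line, DMEM phenol-red free plus 10% FBS. Compounds tested at multiple concentrations; normalized data fitted to concentration-effect curves.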
SW480 rereplic: inducers of DNA re-replication in SW480 colon cancer cells. SW480 DNA re-replication, Hoechst DNA content imaging, 48 h. Potency, µM (highest dose often 46.1 µM), most hits filed as activators. hit rate 1.8% among 340,000. AID 624297; also: nearly all actives have a fitted effect of over 55% in size
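Readout is total intensity of Hoechst-stained nuclei, excited at 405 nm and collected at 500-530 nm. Compound treatment lasted 48 hr at 37 C in 5% CO2 before staining.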
MCF10A rerep: induces DNA re-replication in MCF 10a normal breast cells | MCF 10A DNA re-replication, Hoechst nuclear intensity, 48 h | Potency, µM (series often up to 46.1 µM), actives largely listed as activators | hit rate 2.9% among 350,000 | AID 624296; also: nearly all actives have a fitted effect of over 50% in size
HT1080NT lethal: kills 2HG-producing HT-1080-NT fibrosarcoma cells; HT-1080-NT fibrosarcoma viability, CellTiter-Glo ATP luminescence, 48 h; Potency, µM (series often up to 46.1 µM), hits mostly cytotoxic; hit rate 1.6% among 360,000; AID 686970;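 also: NT is the 2HG producing partner of a matched IDH1 knockdown line; nearly all actives have a fitted effect of over 55% in size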
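Viability by CellTiter-Glo luminescence after 48 h compound exposure at 37C of HT-1080-NT cells (750/well, RPMI, 5% FBS). % activity scaled between DMSO wells and medium-only wells, then curve-fitted and categorized by curve class.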
KB-3-1 tox: KB-3-1 parental cell cytotoxicity. Potency, µM (highest dose often 46.1 µM), hits mostly cytotoxic. AID 1347075. KB-3-1 viability, CellTiter-Glo ATP luminescence, 72 h. hit rate 1.4% among 400,000; also: nearly all actives have a fitted effect of over 60% in size
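Luminescent ATP read-out (CellTiter-Glo) measures survival of drug-naive KB-3-1 cells after 72 h compound exposure at 37 °C. Titration series was screened from lowest to highest concentration, with DMSO vehicle plates as background controls.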
Each line names hits and unclear results; the compound was inactive in the other large screens; ! = a repeat was not active. Only some compounds are listed: those with a hit (about 8% of all), similar ones and a draw of the others. Calls follow the shape of the dose curve; as a rule, active = well fitted curve in the direction sought with a large enough effect; inconclusive = small, poorly fitted or top-dose-only effect, or another doubt; inactive = no such curve, though single readings can be large; an effect the other way counts as inactive or inconclusive.

O=C(/C=C/c1ccccc1)Oc1ccccc1C(=S)N1CCOCC1	KB-V1 cytotox inconclusive
Cc1ccc2nc(N(CCCN(C)C)C(=O)c3ccc4c(c3)CCCC4)sc2c1	HT1080 IDH1KD tx inconclusive, KB-V1 cytotox 4.1µM, SW480 rereplic inconclusive, MCF10A rerep inconclusive, KB-3-1 tox inconclusive
Cc1cc(C)cc(-n2c(C)cc(/C=C3\C(=N)N4N=C(CC(C)C)SC4=NC3=O)c2C)c1	KB-V1 cytotox 21µM, MCF10A rerep 18µM, KB-3-1 tox inconclusive
Cc1nc(N2CCN(C(=O)c3ccco3)CC2)c2c3c(sc2n1)CCC3	KB-V1 cytotox 8.2µM, KB-3-1 tox inconclusive
Cc1ccccc1NC(=O)C(=Cc1ccc(C(=O)O)cc1)C(=O)Nc1ccccc1C	HT1080 IDH1KD tx 4.6µM, KB-V1 cytotox inconclusive, SW480 rereplic inconclusive, MCF10A rerep 13µM, HT1080NT lethal 6.5µM, KB-3-1 tox inconclusive
O=C(NCc1ccccc1)N1CCCC1	none
NC(Cc1ccc(C(F)(F)F)cc1)c1csc(NC(=O)NCCc2ccccc2)n1 (configuration not stated)	HT1080 IDH1KD tx 18.4µM, HT1080NT lethal 23.1µM, KB-3-1 tox inconclusive (no result: SW480 rereplic, MCF10A rerep)
O=C(CCN1C(=O)NC2(CCCC2)C1=O)Nc1ccc(-c2nc3ccccc3s2)cc1	SW480 rereplic 16.4µM, MCF10A rerep 23.1µM
COCCNc1nc(-c2ccc(OC)cc2)c(-c2ccc(OC)cc2)s1	MCF10A rerep inconclusive
NC(=O)c1ccc(N2CCN(c3ccc(O)cc3)CC2)c([N+](=O)[O-])c1	none
OCC1(CCCc2ccccc2)CCN(Cc2cnc(N3CCOCC3)s2)CC1	KB-V1 cytotox inconclusive, MCF10A rerep inconclusive, KB-3-1 tox 20.6µM
CN1CCN(CCCNC(=O)c2ccc3c(c2)N(Cc2ccc(F)cc2)CCS3)CC1	HT1080 IDH1KD tx inconclusive, SW480 rereplic inconclusive, MCF10A rerep inconclusive
N=c1c2c(n(Cc3ccc(F)cc3)c3c1CCC3)CCCC2	HT1080 IDH1KD tx inconclusive, HT1080NT lethal inconclusive, KB-3-1 tox inconclusive
O=C(O)CCCCCCCCc1cn(Cc2ccc(C(=O)c3ccccc3)cc2)nn1	HT1080 IDH1KD tx 4.6µM, KB-V1 cytotox 9.2µM!, SW480 rereplic 5.8µM, MCF10A rerep inconclusive, HT1080NT lethal 3.7µM, KB-3-1 tox 4.6µM!
Cc1ccc(N/C=C2/Sc3ccccc3NC2=O)cc1	KB-V1 cytotox inconclusive, MCF10A rerep 18µM
Cc1ccc(OCc2nnc(SCC(=O)NCc3ccco3)n2C)cc1	none
COc1ccc(NS(=O)(=O)c2cccc(NC(=O)c3ccccn3)c2)cc1	KB-V1 cytotox 10µM, KB-3-1 tox inconclusive
O=C(CCN1C(=O)S/C(=C\c2ccccc2)C1=O)N1CCCCC1	none
O=C(/C=C\c1cn(-c2ccccc2)nc1-c1ccccc1)Nc1nccs1	HT1080 IDH1KD tx 21µM, KB-V1 cytotox inconclusive, SW480 rereplic inconclusive, MCF10A rerep inconclusive, HT1080NT lethal 15µM, KB-3-1 tox inconclusive
COc1ccccc1OCC(=O)Nc1ccccc1C(=O)NCc1cccnc1	none
CCC(=O)Nc1ccc(N2CCCCC2)cc1	none
N#CC1=C(N)Oc2ccc3ccccc3c2C1c1cccnc1 (configuration not stated)	HT1080 IDH1KD tx inconclusive, KB-V1 cytotox 5.2µM, SW480 rereplic 4.6µM, MCF10A rerep 1.6µM, HT1080NT lethal 8.2µM, KB-3-1 tox inconclusive
CCCOC(=O)c1ccc(NC(=O)c2cccc(S(=O)(=O)N3CCN(C(C)=O)CC3)c2)cc1	MCF10A rerep inconclusive, HT1080NT lethal inconclusive
COc1ccc(CNC(=O)/C=C/c2ccccc2[N+](=O)[O-])cc1	none
CCOC(=O)c1cc(NC(=O)CSCCO)ccc1Cl	none

Compound activity: PubChem BioAssay, National Center for Advancing Translational Sciences (NCATS)
